Source: PubChem BioAssay
Only some compounds are listed: those with a hit (about 13% of all), similar ones and a draw of the others.
Pf growth 96h: P. falciparum growth inhibition at 96 hours; P. falciparum luciferase reporter growth, 96 h; Potency, µM (highest dose often 28.7 µM), for inactives: at the highest dose activity change, negative = inhibition, usual class: inhibitors; 320,000 tested, 6.9% active; AID 504834; note: potency is the fitted concentration of half-maximal effect
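Delayed-death screen, second-generation endpoint: infected erythrocytes, 2% hematocrit, 0.05% parasitemia final; 96 hours at 37 C, 5% CO2; luciferase detection reagent; luminescence decrease equals reduced growth.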
Pf growth 48h: inhibits P. falciparum growth in the first generation, 48 h. AID 504832. 310,000 tested, 5.9% active. P. falciparum luciferase growth in erythrocytes, 48 h. Potency, µM (titrated, usually from 28.7 µM), for inactives: at the top dose activity change, negative = inhibition, most hits filed as inhibitors; note: potency is the fitted concentration of half-maximal effect
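In quantitative HTS format, infected erythrocytes bearing luciferase-reporter parasites were treated for a single generation at 37 C. Luminescence after adding detection reagent served as the growth measure.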
HCV inh: inhibitors of hepatitis C virus infection. Huh7.5.1 HCVcc-Cre infection, luciferase reporter, 44 h. Potency, µM (series often up to 41.8 µM), for the others: at the top dose activity change, negative = inhibition, actives largely listed as inhibitors. 340,000 tested, 3.4% active. AID 651820; note: potency is the fitted concentration of half-maximal effect
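Whole-lifecycle infectious HCVcc-Cre system; cells 1,000/well, compound then virus (~0.5 moi) added 4 h after plating, 44 h culture. Luciferase read 15 sec following 15 min substrate incubation, room temp.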
HCMV antiviral: human cytomegalovirus inhibition | activity change, negative = inhibition, % at 57.5 µM | 410,000 tested, 4.5% active | HFF cells, HCMV-luciferase reporter, 72 h; stronger effect = lower value; in the data active = activity change below about -60%; inconclusive = no clear call, values can overlap the other calls; inactive = above about -39%
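Luciferase read-out from HCMV-luciferase-infected HFFs (MOI 1 PFU/cell) 72 h post infection at 37C; compounds added after 16 h cell attachment; activity normalized between buffer-only basal and Salinomycin (10uM) inhibitor controls.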
Active calls of the source: *; u = inconclusive; x = no result given; [ ] = dose if it differs, or a comment. Unless noted, calls come from the whole dose curve; as a rule, active = well fitted inhibition curve with a large enough effect; inconclusive = small, poorly fitted or top-dose-only effect, or another doubt; inactive = no such curve, though single readings can be large or run the other way. % is set by controls: 0 for no effect and ±100 for the full control effect.

SMILES	Pf growth 96h	Pf growth 48h	HCV inh	HCMV antiviral
Cc1ccc(C)c(NC(=O)Cn2ncc3c([nH]c4ccccc43)c2=O)c1	x	x	x	7.3
CCSc1oc(-c2ccc(F)cc2)nc1S(=O)(=O)c1ccc(C)cc1	x	x	x	-65.3*
COC(=O)[C@@H](NCc1cccc(CN([C@H](C(=O)OC)C(C)C)S(C)(=O)=O)c1)C(C)C	14.7µM*	u	-13.7%	u
Cc1nn(C)c2c1c(C(F)(F)F)cc(=O)n2CC(=O)NCCC(C)C	x	x	x	-3.4
Cc1cc(NC(=O)Nc2cccc(Cl)c2)n(-c2ccccc2)n1	0.0%	0.0%	u	6.4
Cc1cccc(N2C(=O)c3cccc4c(N5CCCCC5)c([N+](=O)[O-])cc(c34)C2=O)c1C	372.2%	-15.9%	0.2%	45.1
Fc1cccc(/C=N/Nc2cc(N3CCOCC3)ncn2)c1	2.33µM*	146.9%	u	13.5
CCN1CCN(c2cc(C)c3cc(NC(=O)c4ccc(OC)c(OC)c4)ccc3n2)CC1	-8.7%	x	11.2µM*	u
O=C(Nc1ccc([N+](=O)[O-])cn1)c1cc(-c2cccc(Cl)c2)nc2ccccc12	-20.6%	2.08µM*	1.6%	18.0
Cc1ccc(/C=C/c2onc(C)c2S(=O)(=O)N2CCC(C(=O)N(CCC(C)C)Cc3ccco3)CC2)cc1	x	x	x	-20.8
O=C(Nc1ccc2c(c1)OCO2)C1(S(=O)(=O)c2ccc(Cl)cc2)CC1	1.85µM*	-0.7%	x	59.8
CC(=O)Cn1ncc(Br)c(Br)c1=O	-8.0%	u	u	-105.4*
COC(=O)C1=C(c2ccc(C(C)=O)cc2)C[C@@H]2CC[C@H]1N2C(=O)N1CCC(C)CC1	-9.2%	13.1µM*	-9.0%	-14.2
COc1ccccc1N(CC(=O)NCc1ccco1)S(=O)(=O)c1ccc(C)cc1	69.1%	-26.0%	6.4%	-2.1
O=S(=O)(Cc1cc(NCc2ccccc2)nc(-c2ccncc2)n1)c1ccccc1	u	u	u	-8.5
COc1cccc(NC(=O)Nc2ccncc2)c1	-6.1%	10.4µM*	-8.4%	-34.0
NC(CCc1ccccc1)c1csc(Nc2nncc3ccccc23)n1 (centres undefined)	x	x	x	8.1
CN(C)S(=O)(=O)c1ccc(C(=O)Nc2c(C(=O)Nc3ccc(F)cc3)oc3ccccc23)cc1	x	x	x	10.6
O=C(O)c1cc([N+](=O)[O-])c(Sc2nc3ccccc3[nH]2)c([N+](=O)[O-])c1	338.3%	x	6.5%	81.7
CCC1(c2ccccc2)C(=O)N(C(=O)OC(C)(C)C)N1C(=O)OC(C)(C)C (centres undefined)	u	13.1µM*	18.3%	3.4
Cc1ccc(S(=O)(=O)Nc2ccc(NC(=O)c3c(F)c(F)c(F)c(F)c3F)cc2)cc1	9.0%	u	12.6µM*	-27.1
CCOC(=O)c1c(C)[nH]c(C)c1S(=O)(=O)N(C)CC(=O)NCc1cccc(Br)c1	11.7µM*	u	-20.4%	0.0
COCC1CCN(C(=O)c2ccc3oc(CCCc4ccccc4)nc3c2)C1 (centres undefined)	3.7µM*	-24.1%	-24.9%	70.4
COc1ccccc1N1CCN(C(=O)CC2NC3CCCCC3NC2=O)CC1 (centres undefined)	63.8%	41.1%	x	x
CCN1C(=O)[C@H]2[C@@H](c3ccc(-c4cccc(Cl)c4)c(OC)c3)N[C@@](C)(C(=O)OC)[C@H]2C1=O	1.17µM*	2.08µM*	-1.3%	11.9
SMILES	Pf growth 96h	Pf growth 48h	HCV inh	HCMV antiviral
CCOC(=O)c1cnc2c(ccc3ccccc32)c1Nc1ccccc1O	x	x	x	3.0
O=C(OCn1ncc(Br)c(Br)c1=O)c1c(F)cccc1F	x	u	2.82µM*	x
CC(=O)c1ccc(OCC(O)CN2C(C)CCCC2C)cc1 (centres undefined)	8.28µM*	x	19.4%	3.1
Cc1ccc(OCCCCn2c(CO)nc3ccccc32)cc1	u	-10.5%	-13.3%	-65.0*
CCCNC(=S)N1CCN(c2nc(-c3cccc(OC)c3)cs2)CC1	u	u	u	-33.7
COc1ccc(CCNC(=O)Cc2ccc(NC(=O)N3CCSc4ncccc43)cc2)cc1OC	x	x	x	0.0
Cc1cccc(NC(=O)Nc2cnccn2)c1	-31.9%[1.15 µM]	19.5%	-10.9%	-23.6
COc1cccc(CNC(=O)NCc2noc3ccc(C)cc23)c1	x	x	x	-12.8
Cc1cc(NC(=O)c2ccc(F)cc2)n(-c2ccccn2)n1	17.8%	4.3%	8.91µM*	-13.5
COc1ccccc1N1CCN(C(=O)C2CCN(S(=O)(=O)c3ccc4c(c3)CC(C)N4C(C)=O)CC2)CC1 (centres undefined)	17.1%	11.7µM*	-19.5%	-38.9
